Experiment [1] in a line: anti-His antibody binders, primary screen, artefact control for SMM control protein annotation, biochemical, small-molecule microarray, 635 nm fluorescence (AID 1128).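 Note: score merges feature fluorescence with signal-to-noise for each printed compound spot.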 Particulars: anti-His Alexa647 antibody binding, higher = more signal.
In experiment [2] the test system is Human papillomavirus type 1a E7 protein (residues 1-88). Nature of the experiment: HPV1a E7 small-molecule binders, primary screen, biochemical, small-molecule microarray, residues 1-88, 635 nm (AID 1129). Particulars: small-molecule microarray binding, fluorescence 635 nm; higher = more signal.
The target in experiment [3] is Focal adhesion kinase 1 (Homo sapiens) (UniProt Q05397). Nature of the experiment: small-molecule microarray binders of FAK, primary screen, biochemical, 635/667 nm fluorescence, BSA, DTT (AID 1130).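 Note: composite of spot emission at 667 nm and signal to noise over triplicate slides.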 Particulars: PTK2 binding, 635 nm fluorescence, higher = more signal.
Sequence of Focal adhesion kinase 1 (Homo sapiens) (Q05397 whole entry, looked up): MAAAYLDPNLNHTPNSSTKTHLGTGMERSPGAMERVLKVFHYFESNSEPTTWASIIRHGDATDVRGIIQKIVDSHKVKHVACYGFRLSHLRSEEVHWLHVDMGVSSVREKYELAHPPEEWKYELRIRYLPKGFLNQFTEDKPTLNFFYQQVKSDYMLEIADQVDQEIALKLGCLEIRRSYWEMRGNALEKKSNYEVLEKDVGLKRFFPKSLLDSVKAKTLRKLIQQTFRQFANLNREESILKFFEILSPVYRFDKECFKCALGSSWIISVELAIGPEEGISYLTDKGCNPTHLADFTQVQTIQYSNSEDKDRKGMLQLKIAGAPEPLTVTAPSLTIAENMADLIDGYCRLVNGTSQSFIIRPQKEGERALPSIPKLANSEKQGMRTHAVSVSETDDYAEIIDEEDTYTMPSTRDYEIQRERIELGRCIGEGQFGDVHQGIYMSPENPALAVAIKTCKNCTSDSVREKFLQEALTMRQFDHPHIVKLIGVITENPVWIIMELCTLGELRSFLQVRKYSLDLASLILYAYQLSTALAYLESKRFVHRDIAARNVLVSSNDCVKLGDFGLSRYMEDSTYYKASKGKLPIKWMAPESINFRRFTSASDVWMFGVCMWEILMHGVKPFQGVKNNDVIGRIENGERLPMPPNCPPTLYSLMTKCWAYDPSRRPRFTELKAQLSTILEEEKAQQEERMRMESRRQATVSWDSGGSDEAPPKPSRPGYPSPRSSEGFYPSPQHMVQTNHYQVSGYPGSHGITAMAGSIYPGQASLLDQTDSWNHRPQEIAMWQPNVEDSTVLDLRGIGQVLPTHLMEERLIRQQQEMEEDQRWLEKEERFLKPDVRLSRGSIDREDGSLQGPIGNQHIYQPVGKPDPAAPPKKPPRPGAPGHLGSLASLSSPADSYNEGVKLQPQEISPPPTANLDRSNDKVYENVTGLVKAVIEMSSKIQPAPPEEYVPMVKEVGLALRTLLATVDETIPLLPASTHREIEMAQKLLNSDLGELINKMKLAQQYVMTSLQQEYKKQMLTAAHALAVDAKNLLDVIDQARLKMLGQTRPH
Experiment [4] concerns Fibrinogen (Alexa647-labelled). In words: fibrinogen binders on compound microarrays, profiling panel, artefact control for SMM control-protein annotation, biochemical, small-molecule microarray, 635/667 nm fluorescence (AID 1131).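 Note: z-score merges 667 nm fluorescence with per-spot signal-to-noise over triplicate slides.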 The conditions noted are these: fibrinogen-A647 binding fluorescence, higher = more signal.
Experiment [5] has as its target Follistatin (Homo sapiens) (UniProt P19883). Nature of the experiment: follistatin binders on small-molecule microarrays, primary screen, biochemical, small-molecule microarray, 635/667 nm fluorescence (AID 1132). Particulars: FST binding, 635 nm fluorescence, higher = more signal.
Experiment [6] concerns the target Fibroblast growth factor 2 (Homo sapiens) (UniProt P09038). Nature of the experiment: FGF2 binders on small-molecule microarrays, primary screen, biochemical, small-molecule microarray, 635/667 nm fluorescence (AID 1133). The conditions noted are these: small-molecule microarray binding, FGF2, fluorescence 635/667; higher = more signal.
Experiment [7] can be described thus: mitochondrial membrane potential change in A549 cells, profiling panel, cell-based, JC-1 fluorescence, basal, 24 h, 100 nL (AID 1138).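 Note: A549 lung adenocarcinoma cells under basal conditions with no added stimulus; test concentration not given here.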 Particulars: higher = more signal.
Another experiment has as its system Lefty1. In words: Lefty1 binders on small-molecule microarrays, primary screen, biochemical, small-molecule microarray, 635/667 nm fluorescence (AID 1139). The conditions noted are these: small-molecule microarray binding, fluorescence 635/667; higher = more signal.
The test system of experiment [8] is wheat germ agglutinin (Triticum aestivum), Alexa647-labelled. Nature of the experiment: wheat germ agglutinin binders on compound microarrays, profiling panel, artefact control for SMM control-protein annotation, biochemical, small-molecule microarray, 635/667 nm fluorescence (AID 1140).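 Note: score merges 667 nm feature emission with signal to noise over triplicate slides.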 Particulars: WGA-A647 binding, 635 nm fluorescence, higher = more signal.
The target in experiment [9] is Luciferin 4-monooxygenase (Photinus pyralis) (UniProt P08659). Nature of the experiment: firefly luciferase enzyme inhibitors, primary screen, biochemical, luminescence, purified enzyme, 2006 set (AID 1141).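 Note: cell-free assay with purified firefly luciferase at 100 ng per well in PBS; test concentration not given here.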 The conditions noted are these: SteadyGlo luminescence, 30 min, higher = more signal, called active from +8 up or from −8 down.
Sequence of Luciferin 4-monooxygenase (Photinus pyralis) (P08659 whole entry, looked up): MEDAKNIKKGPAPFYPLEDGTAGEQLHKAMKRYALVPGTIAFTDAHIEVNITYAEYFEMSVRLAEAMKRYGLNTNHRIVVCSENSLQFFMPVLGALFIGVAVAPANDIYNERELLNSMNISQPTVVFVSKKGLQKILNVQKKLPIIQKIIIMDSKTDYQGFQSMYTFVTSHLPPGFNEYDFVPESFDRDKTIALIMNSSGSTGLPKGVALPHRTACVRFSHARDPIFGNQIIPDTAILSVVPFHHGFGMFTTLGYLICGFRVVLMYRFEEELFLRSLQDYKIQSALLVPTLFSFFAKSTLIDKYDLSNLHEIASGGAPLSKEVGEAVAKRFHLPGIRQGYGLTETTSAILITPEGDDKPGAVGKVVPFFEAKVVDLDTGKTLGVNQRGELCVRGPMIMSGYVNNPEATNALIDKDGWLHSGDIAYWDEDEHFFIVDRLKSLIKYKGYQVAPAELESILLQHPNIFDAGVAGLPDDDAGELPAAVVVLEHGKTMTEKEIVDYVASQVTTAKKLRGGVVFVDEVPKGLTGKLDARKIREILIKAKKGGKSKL
Experiment [10] deals with Wnt5a (protein binding on small-molecule microarray). Nature of the experiment: Wnt5a binders on small-molecule microarray, primary screen, biophysical, 635/667 nm fluorescence (AID 1142).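 Note: fluorescence read at 667 nm with signal to noise per printed feature.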 Particulars: 635 nm fluorescence, higher = more signal.
Experiment [11] can be described thus: cell viability in Huh7 cells, primary screen, cytotoxicity control for HCV replication inhibitor project, CellTiter-Glo luminescence, basal, 48 h (AID 1143).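 Note: Huh7 hepatoma cells carrying a hepatitis C replication reporter with no stimulus; test concentration not given here.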 Particulars: Huh7 HCV replicon, higher = more signal, called active from +8 up or from −8 down. A general note: ATP-based viability assays read luminescence as a measure of living cells.
Experiment [12] is described as follows: P. aeruginosa biofilm formation inhibitors, primary screen, PAO1 strain, BacTiter-Glo luminescence, LB-PBS (AID 1144). The conditions noted are these: 12 h, higher = more signal.
The nature of experiment [13]: CREB reporter modulators without forskolin, primary screen, cell-based, PC12, CRE-LacZ reporter, unstimulated (AID 1145). Particulars: no forskolin, luminescence, 4.5 h, higher = more signal, called active from +8 up or from −8 down.
Experiment [14] can be described thus: CREB reporter modulators under forskolin, primary screen, cell-based, PC12, CRE-LacZ reporter, forskolin-stimulated (AID 1146).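 Note: PC12 cells with 6xCRE LacZ reporter stimulated by forskolin 10 µM; beta-galactosidase reporter signal reflecting CREB driven transcription.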 Particulars: luminescence, 4.5 h, higher = more signal, called active from +8 up or from −8 down.
Experiment [15] concerns the target Streptavidin (Streptomyces avidinii) (UniProt P22629). In words: streptavidin binders on small-molecule microarray, primary screen, artefact control for SMM compound annotation, biophysical, 635/667 nm fluorescence (AID 1147).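 Note: signal reflects streptavidin binding to arrayed compounds as a control protein.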 Particulars: streptavidin binding, higher = more signal.
Experiment [16] in a line: small-molecule binders of probe aInhba, primary screen, biochemical, small-molecule microarray, 635/667 nm fluorescence (AID 1148).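 Note: score merges 667nm spot fluorescence with signal-to-noise for antibody binding to printed compounds.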 Particulars: higher = more signal.
Experiment [17] has as its target Torsin-1A (Homo sapiens) (UniProt O14656). Nature of the experiment: torsin A binders from cell lysate, primary screen, small-molecule microarray, wild-type, 635/667 nm (AID 1149). The conditions noted are these: COS7 hTOR1A-WT lysate, 635 nm fluorescence, higher = more signal.
Experiment [18] has the same target. Nature of the experiment: small-molecule binders of mutant TOR1A in lysate, primary screen, cell lysate, small-molecule microarray, COS7 lysate, 635/667 nm fluorescence (AID 1150).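 Note: score pools 667 nm emission and signal to noise measuring lysate protein binding.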 Particulars: COS7 hTOR1A mutant lysate, 635 nm fluorescence, higher = more signal.
The test system of experiment [19] is Sonic hedgehog protein (Shh). In words: small-molecule binders of Shh protein, primary screen, biochemical, small-molecule microarray, 635/667 nm fluorescence (AID 1151).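 Note: Shh protein binding to compounds spotted on small-molecule microarray slides; score combines spot fluorescence intensity with signal-to-noise across triplicate slides.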 The conditions noted are these: small-molecule microarray binding, 635 nm fluorescence; higher = more signal.

Each structure is given as a SMILES string. Calls of active or inactive are those of the source. Unless noted, the rule behind the calls is not given here.

Sequence of Follistatin (Homo sapiens) (P19883 whole entry, looked up): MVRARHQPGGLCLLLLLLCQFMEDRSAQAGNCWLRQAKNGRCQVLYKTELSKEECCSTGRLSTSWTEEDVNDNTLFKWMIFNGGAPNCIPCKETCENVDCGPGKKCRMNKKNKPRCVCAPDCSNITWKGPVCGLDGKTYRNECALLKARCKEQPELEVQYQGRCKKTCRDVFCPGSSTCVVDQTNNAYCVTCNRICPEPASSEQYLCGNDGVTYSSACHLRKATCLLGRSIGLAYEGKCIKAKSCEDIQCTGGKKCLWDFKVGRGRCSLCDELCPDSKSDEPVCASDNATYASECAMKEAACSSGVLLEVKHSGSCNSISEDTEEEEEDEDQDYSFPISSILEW
Sequence of Fibroblast growth factor 2 (Homo sapiens) (P09038 whole entry, looked up): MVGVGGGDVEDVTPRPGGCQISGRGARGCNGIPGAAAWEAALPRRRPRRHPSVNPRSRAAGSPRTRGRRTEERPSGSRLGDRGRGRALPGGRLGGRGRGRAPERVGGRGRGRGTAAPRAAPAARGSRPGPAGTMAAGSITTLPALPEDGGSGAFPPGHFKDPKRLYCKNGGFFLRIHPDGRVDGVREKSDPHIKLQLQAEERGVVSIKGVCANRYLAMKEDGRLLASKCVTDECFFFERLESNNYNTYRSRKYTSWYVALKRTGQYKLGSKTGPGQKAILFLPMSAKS
Sequence of Streptavidin (Streptomyces avidinii) (P22629 whole entry, looked up): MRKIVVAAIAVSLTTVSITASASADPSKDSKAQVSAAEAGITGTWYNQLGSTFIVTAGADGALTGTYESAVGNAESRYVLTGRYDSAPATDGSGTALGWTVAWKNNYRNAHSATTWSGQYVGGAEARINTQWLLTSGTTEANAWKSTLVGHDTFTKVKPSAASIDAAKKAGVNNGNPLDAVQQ
Sequence of Torsin-1A (Homo sapiens) (O14656 whole entry, looked up): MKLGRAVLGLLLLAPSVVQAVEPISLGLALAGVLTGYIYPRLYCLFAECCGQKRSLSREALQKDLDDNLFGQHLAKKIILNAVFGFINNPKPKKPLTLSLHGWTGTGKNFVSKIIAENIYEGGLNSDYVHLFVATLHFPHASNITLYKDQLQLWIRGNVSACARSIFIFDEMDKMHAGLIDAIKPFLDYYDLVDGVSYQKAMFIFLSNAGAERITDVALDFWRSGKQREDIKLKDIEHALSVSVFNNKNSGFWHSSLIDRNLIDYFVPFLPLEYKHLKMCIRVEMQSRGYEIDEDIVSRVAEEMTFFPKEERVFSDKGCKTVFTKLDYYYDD

As for `COCCOC(=O)N1C(=O)[C@@]2(c3cc(C#CCCO)ccc31)[C@H](C(=O)NC[C@H](O)c1ccccc1)[C@H]1C(=O)O[C@H](c3ccccc3)[C@H](c3ccccc3)N1[C@@H]2c1ccccc1OCCO`, the composite z-score in [1] is -0.338; in experiment [2], 1.23; in experiment [3] it was 1.07; in experiment [4] it was 0.59; in [5] it was 1.28; in experiment [6] it was 1.42. For the same compound, the composite z-score in the experiment with Lefty1 was found to be 1.35; in experiment [8], 1.07; in experiment [10] it was 0.524; in experiment [15] it was 0.562; in [16], 0.413; in the experiment with Torsin-1A (Homo sapiens) [17], 1.19. Besides, the composite z-score in the experiment with Torsin-1A (Homo sapiens) [18] came to 0.597; in experiment [19] it was 1.35. In addition, the z-score in experiment [7] is 0.358; in experiment [9], -1.02 (inactive); in experiment [11] it was -1.34 (inactive); in [12], 1.59 (inactive); in [13], -0.0607 (inactive); in [14], 0.172 (inactive).

As for `C=CCN1C(=O)[C@@]2(O[C@@H](CCn3cc([C@H](O)c4ccccc4)nn3)[C@H]([Si](C)(C)c3ccc(OC)cc3)[C@H]2C)c2cc(NC(=O)c3ccc(OC)cc3)ccc21`, the composite z-score in experiment [1] turned out to be 0.623; in [2] it was 0.931; in experiment [3], 0.386; in experiment [4], 0.0475; in experiment [5] it was 0.987; in experiment [6], 0.518. The composite z-score was 0.628 with Lefty1; -0.191 in experiment [8]; 0.192 in [10]; 0.429 in experiment [15]; -0.128 in [16]; -0.0041 with Torsin-1A (Homo sapiens) [17]. Also, the composite z-score was -0.0819 with Torsin-1A (Homo sapiens) [18] and 1.32 in experiment [19]. Also, the z-score is 0.763 in [7]; 0.427 (inactive) in experiment [9]; -3.14 (inactive) in [11]; -0.527 (inactive) in experiment [12]; 3.97 (inactive) in experiment [13]; 0.35 (inactive) in experiment [14].

`COc1ccc([Si](C)(C)[C@@H]2[C@@H](CCO)O[C@]3(C(=O)N(Cc4ccc(N5C(=O)c6ccccc6Oc6ccccc65)cc4)c4ccccc43)[C@H]2C)cc1`: the composite z-score in experiment [1] was 0.0758; in experiment [2], -0.235; in [3], -0.394; in [4] it was -0.0953; in experiment [5] it was -0.163; in experiment [6], -1.1. For the same compound, the composite z-score in the experiment on Lefty1 was 0.0179; in [8], 0.104; in experiment [10] it was -0.355; in [15], -0.132; in experiment [16] it was -0.179; with Torsin-1A (Homo sapiens) [17], -1.04. The composite z-score is -0.949 with Torsin-1A (Homo sapiens) [18] and 0.0769 in [19]. The z-score in [7] was -0.285; in experiment [9], 0.173 (inactive); in experiment [11] it was -7.17 (inactive); in experiment [12] it was -0.734 (inactive); in experiment [13], 2.5 (inactive); in experiment [14], 0.286 (inactive).

For `Cc1ccc(-c2cccc(=O)o2)cc1`, the composite z-score in [1] is -1.57; in experiment [2], -0.935; in experiment [3] it was -0.404; in [4], -0.551; in experiment [5], 0.272; in experiment [6] it was 0.156. The composite z-score in the experiment on Lefty1 is -0.33; in experiment [8] it was -0.233; in experiment [10] it was 0.796; in [15], -0.317; in experiment [16], -0.0523; with Torsin-1A (Homo sapiens) [17], -0.495. Moreover, the composite z-score with Torsin-1A (Homo sapiens) [18] is -0.173; in experiment [19], -0.0613. In addition, the z-score is -0.241 in experiment [7]; -1.23 (inactive) in experiment [9]; -0.0525 (inactive) in experiment [11]; 1.07 (inactive) in experiment [12]; -0.322 (inactive) in experiment [13]; 0.699 (inactive) in experiment [14].

For `O=C(CS)NCCCCCNC(=O)[C@@H]1C[C@@H]2C(=O)N3CCC[C@H]3C(=O)N2[C@@H]1c1ccc(O)cc1`, the composite z-score in experiment [1] was 3.22; in experiment [2], 1.12; in experiment [3], 0.0999; in [4] it was -0.174; in experiment [5] it was 1.26; in [6], 1.34. Moreover, the composite z-score in the experiment with Lefty1 was -0.0581; in experiment [8], -0.339; in experiment [10], 0.257; in experiment [15], -0.23; in [16], -0.0313; with Torsin-1A (Homo sapiens) [17], 0.99. The composite z-score stood at 1.24 with Torsin-1A (Homo sapiens) [18] and 0.837 in experiment [19]. The z-score in experiment [7] was 0.605; in [9], -1.59 (inactive); in [11], -0.237 (inactive); in [12] it was -0.78 (inactive); in experiment [13], -0.13 (inactive); in [14], -0.862 (inactive).

For the origin of these results see PubChem BioAssay.
